# Reference: the supplement of paper PMC10849652
# Of roughly 7,900 targets only a part is listed; those with a hit were picked by preference. About 0.6% of all pairs of compound and target were hits. A number with no mark means an inactive call.
# Experiments:
# Experiment in all cases: log2 fold change, soluble protein after heating vs DMSO (PISA); higher = thermal stabilisation; K562 cells, 10 uM, 30 min; active = over 0.2 and 3.5 SD of the protein, either way, in both replicates (recomputed)
# [1] = compound: C#Cc1cccc(Nc2ncnc3cc(OCCOC)c(OCCOC)cc23)c1 [erlotinib]
# Outline: (§1)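 Soluble protein was defined as the supernatant after 21,000xg for 90 min. It came from K562 cells at 2×10^6 cells/mL given 10 μM compound for 30 min, heated in aliquots for 3 min across 48°C-58°C, pooled, and extracted in PBS with 0.5% NP-40 at 4°C, and was quantified by TMTpro 16plex LC-MS/MS with equalised channel sums. Thermal stability against control samples, from duplicates, is reported as log2 fold change.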
# [2] = compound: C/C(=N\NC(=O)C1=CC(=CC=C1)S(=O)(=O)N2CCOCC2)/C3=C(C=CC(=C3)Cl)O
# Outline: as §1
# [3] = compound: C1=CC(=C(C=C1Cl)C2=NC3=NC=CN=C3C(=N2)NC4=CC=NC=C4)F
# Outline: as §1
# [4] = compound: C1=CC(=CC=C1C2=NC3=C(N2)C=C(C=C3)C(=O)N)OC4=CC=C(C=C4)Cl
# Outline: as §1
# [5] = compound: C1=CC2=C(C=CC(=C2)/C=C\3/C(=O)NC(=NCC4=CC=CS4)S3)N=C1
# Outline: as §1
# [6] = compound: C1=CC2=NC=CN=C2C=C1/C=C/3\C(=O)NC(=O)S3
# Outline: as §1
# [7] = compound: C1=CC=C(C=C1)C2=NC(=C(N2)C3=CC=NC=C3)C4=CC(=C(C=C4)Cl)O
# Outline: as §1
# [8] = compound: C1=CC=C2C(=C1)C3=NNC4=CC=CC(=C43)C2=O
# Outline: as §1
# [9] = compound: C1CCN(C1)C(=O)NC2=CC=CC(=C2)NC3=NC=C(C(=N3)NCCC4=CN=CN4)Br
# Outline: as §1
# [10] = compound: C1CN(CCC1(CC2=CC=C(C=C2)Cl)N)C3=NC=NC4=C3C=CN4
# Outline: as §1
# [11] = compound: C1COCCN1CCN2C3=CC=CC=C3N=C2NC(=O)C4=CC(=CC=C4)[N+](=O)[O-] [IRAK-1-4 Inhibitor I]
# Outline: as §1
# [12] = compound: C=CC(=O)N1CCC[C@@H](n2nc(-c3ccc(Oc4ccccc4)cc3)c3c(N)ncnc32)C1 [ibrutinib]
# Outline: as §1
# [13] = compound: CC(=O)c1cnc2ccc(-c3cc(Cl)c(O)c(Cl)c3)nc2c1N[C@H]1CC[C@H](CN(C)C)CC1
# Outline: as §1
# [14] = compound: CC(C)(C)Cn1c(N)nc2ccc(-c3[nH]c(C(C)(C)C)nc3-c3ccc(F)cc3)nc21 [ralimetinib]
# Outline: as §1
# [15] = compound: CC(C)(O)CC(=O)NCCn1ccc2ncnc(Nc3ccc(Oc4cccc(C(F)(F)F)c4)c(Cl)c3)c21
# Outline: as §1
# [16] = compound: CC(C)C1=C2N=C(C=C(N2N=C1)NCC3=CC=CC=C3)NCCCCCCN
# Outline: as §1
# [17] = compound: CC(C)C[C@@H](C=O)NC(=O)[C@H](CC(C)C)NC(=O)[C@H](CC(C)C)NC(=O)OCc1ccccc1
# Outline: as §1
# [18] = compound: CC(C)N(C[C@H]1O[C@@H](n2cnc3c(N)ncnc32)[C@H](O)[C@@H]1O)[C@H]1C[C@@H](CCc2nc3cc(C(C)(C)C)ccc3[nH]2)C1 [pinometostat]
# Outline: as §1
# [19] = compound: CC1=C(C(CC(=O)N1)C2=CC=C(C=C2)C(F)(F)F)C(=O)NC3=C(C=C4C(=C3)C=NN4)F
# Outline: as §1
# [20] = compound: CC1=C(C2=C(C=C1)C(=O)C3=CC=CC=C3N2CCCN)C
# Outline: as §1
# Sequence of UniProt P51692 (P51692 whole entry, looked up): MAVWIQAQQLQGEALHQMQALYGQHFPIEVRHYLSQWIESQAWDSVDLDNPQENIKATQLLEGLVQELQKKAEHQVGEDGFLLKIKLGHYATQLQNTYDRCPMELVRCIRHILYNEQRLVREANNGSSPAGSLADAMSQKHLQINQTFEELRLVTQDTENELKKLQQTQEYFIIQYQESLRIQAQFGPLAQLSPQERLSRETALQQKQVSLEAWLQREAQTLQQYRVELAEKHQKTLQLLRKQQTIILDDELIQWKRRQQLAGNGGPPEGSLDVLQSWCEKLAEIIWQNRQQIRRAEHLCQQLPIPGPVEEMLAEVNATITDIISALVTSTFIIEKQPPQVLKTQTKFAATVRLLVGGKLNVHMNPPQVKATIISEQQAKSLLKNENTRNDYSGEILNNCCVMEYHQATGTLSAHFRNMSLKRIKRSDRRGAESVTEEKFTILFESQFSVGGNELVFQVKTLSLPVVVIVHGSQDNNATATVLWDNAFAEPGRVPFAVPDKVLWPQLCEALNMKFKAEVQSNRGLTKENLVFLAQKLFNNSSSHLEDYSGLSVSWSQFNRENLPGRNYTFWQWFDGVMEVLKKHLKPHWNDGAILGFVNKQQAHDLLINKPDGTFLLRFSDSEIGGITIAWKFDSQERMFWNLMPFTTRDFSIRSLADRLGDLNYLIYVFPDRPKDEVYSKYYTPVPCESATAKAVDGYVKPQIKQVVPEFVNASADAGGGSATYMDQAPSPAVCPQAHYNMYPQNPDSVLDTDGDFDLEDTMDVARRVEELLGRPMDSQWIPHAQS
# Sequence of UniProt Q9Y5J6 (Q9Y5J6 whole entry, looked up): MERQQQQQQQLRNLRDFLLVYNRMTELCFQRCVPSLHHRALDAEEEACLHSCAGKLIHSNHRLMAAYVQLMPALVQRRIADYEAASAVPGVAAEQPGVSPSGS
# Sequence of UniProt P63165 (P63165 whole entry, looked up): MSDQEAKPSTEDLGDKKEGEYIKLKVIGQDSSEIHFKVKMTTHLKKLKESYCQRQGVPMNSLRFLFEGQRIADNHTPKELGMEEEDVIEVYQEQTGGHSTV
# Sequence of UniProt Q9P289 (Q9P289 whole entry, looked up): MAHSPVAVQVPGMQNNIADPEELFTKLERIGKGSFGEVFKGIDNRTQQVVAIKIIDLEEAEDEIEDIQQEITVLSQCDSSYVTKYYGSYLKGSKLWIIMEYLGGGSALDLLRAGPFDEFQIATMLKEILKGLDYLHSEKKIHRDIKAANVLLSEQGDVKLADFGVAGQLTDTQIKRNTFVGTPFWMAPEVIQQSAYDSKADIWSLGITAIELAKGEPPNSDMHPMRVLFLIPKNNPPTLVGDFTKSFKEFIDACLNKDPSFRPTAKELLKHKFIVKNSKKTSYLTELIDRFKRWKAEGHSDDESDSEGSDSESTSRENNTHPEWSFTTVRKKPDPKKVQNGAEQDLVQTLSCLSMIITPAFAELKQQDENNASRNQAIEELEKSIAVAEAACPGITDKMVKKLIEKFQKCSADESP
# Sequence of UniProt Q13247 (Q13247 whole entry, looked up): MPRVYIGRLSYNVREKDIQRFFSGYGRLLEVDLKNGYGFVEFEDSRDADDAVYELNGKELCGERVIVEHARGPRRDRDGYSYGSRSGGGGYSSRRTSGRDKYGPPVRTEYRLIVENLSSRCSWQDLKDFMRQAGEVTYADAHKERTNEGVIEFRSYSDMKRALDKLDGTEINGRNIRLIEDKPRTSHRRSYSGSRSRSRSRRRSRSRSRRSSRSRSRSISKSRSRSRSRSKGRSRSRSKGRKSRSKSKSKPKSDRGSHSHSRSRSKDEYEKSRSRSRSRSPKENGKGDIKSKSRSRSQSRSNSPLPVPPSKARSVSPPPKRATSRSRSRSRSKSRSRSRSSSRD
# Sequence of UniProt P15907 (P15907 whole entry, looked up): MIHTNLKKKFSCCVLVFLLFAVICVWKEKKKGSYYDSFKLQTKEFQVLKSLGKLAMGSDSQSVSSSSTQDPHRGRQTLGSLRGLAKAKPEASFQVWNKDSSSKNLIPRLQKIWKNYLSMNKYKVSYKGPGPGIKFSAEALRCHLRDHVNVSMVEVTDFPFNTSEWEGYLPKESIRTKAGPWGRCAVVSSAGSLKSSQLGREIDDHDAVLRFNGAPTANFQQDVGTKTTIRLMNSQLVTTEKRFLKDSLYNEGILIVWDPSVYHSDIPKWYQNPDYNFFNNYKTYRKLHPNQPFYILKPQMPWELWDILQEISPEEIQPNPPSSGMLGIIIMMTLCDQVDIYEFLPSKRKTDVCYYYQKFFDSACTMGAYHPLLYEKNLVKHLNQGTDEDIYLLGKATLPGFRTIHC
# Sequence of UniProt Q9BZJ4 (Q9BZJ4 whole entry, looked up): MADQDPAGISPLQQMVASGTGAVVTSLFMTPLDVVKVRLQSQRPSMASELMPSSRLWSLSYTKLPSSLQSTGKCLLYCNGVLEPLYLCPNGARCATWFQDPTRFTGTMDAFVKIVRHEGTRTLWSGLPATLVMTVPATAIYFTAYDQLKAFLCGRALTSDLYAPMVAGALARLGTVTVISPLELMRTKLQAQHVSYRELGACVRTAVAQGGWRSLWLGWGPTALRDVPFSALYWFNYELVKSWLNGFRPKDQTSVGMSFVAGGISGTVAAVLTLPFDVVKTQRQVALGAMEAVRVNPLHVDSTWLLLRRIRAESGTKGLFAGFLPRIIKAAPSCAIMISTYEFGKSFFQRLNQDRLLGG
# Sequence of UniProt Q6P1M0 (Q6P1M0 whole entry, looked up): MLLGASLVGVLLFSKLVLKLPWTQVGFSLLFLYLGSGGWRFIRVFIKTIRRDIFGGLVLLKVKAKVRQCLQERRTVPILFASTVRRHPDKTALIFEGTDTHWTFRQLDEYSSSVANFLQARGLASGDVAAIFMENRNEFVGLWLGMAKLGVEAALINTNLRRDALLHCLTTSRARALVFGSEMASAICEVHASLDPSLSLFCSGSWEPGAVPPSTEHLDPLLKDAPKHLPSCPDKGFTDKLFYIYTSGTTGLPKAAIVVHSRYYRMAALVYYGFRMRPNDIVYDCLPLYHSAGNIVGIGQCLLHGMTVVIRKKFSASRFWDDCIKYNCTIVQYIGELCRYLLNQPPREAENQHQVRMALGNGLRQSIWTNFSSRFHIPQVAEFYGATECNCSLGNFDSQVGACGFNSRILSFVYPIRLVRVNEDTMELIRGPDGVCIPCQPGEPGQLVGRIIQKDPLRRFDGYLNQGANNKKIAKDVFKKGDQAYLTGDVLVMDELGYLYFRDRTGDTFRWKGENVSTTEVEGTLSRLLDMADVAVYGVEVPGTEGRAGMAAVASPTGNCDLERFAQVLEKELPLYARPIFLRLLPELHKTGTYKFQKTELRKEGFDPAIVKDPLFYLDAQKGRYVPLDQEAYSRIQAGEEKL
# Sequence of UniProt O14975 (O14975 whole entry, looked up): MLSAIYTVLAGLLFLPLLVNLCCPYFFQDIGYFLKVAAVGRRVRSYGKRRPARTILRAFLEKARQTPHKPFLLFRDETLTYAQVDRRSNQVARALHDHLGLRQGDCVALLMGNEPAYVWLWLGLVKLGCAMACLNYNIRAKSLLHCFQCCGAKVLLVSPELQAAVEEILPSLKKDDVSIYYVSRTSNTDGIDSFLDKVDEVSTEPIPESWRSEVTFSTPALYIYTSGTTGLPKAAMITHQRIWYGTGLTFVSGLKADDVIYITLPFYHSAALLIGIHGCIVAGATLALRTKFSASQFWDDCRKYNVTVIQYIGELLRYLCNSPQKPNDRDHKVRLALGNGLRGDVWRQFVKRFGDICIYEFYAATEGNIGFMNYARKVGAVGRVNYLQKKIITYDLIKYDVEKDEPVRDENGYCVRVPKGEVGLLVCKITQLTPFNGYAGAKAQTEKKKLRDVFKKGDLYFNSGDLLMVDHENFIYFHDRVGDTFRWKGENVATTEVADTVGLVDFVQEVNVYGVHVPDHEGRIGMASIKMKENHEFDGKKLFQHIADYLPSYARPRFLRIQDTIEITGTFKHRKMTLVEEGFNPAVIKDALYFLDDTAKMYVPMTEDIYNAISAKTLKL
# Sequence of UniProt P51687 (P51687 whole entry, looked up): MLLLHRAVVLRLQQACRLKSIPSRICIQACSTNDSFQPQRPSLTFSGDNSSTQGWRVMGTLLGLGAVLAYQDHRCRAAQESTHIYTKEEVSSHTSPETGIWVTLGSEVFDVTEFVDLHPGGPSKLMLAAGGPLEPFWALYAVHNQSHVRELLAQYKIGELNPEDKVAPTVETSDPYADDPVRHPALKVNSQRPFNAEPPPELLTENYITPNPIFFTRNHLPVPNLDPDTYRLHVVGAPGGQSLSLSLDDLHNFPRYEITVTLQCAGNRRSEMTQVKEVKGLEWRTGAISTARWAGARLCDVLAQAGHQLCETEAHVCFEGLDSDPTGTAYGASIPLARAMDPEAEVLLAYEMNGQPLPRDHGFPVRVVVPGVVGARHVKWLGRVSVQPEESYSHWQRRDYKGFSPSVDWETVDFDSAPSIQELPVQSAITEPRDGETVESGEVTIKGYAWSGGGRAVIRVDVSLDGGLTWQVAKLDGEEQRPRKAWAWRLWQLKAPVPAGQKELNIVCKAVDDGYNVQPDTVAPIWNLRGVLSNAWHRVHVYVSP
# Sequence of UniProt P30626 (P30626 whole entry, looked up): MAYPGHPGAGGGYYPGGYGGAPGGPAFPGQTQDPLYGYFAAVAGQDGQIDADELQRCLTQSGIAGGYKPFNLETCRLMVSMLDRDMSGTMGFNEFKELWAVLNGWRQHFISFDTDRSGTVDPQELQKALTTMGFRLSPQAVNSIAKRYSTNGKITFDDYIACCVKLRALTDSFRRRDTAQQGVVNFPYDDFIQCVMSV
# Sequence of UniProt Q15527 (Q15527 whole entry, looked up): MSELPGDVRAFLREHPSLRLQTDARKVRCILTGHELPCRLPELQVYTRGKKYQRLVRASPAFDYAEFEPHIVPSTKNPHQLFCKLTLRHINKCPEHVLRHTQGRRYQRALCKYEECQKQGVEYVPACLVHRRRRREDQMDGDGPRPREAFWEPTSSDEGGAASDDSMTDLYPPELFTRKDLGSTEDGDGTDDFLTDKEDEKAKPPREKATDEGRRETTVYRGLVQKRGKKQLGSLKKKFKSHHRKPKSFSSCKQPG
Target,log2 fold change [1],log2 fold change [2],log2 fold change [3],log2 fold change [4],log2 fold change [5],log2 fold change [6],log2 fold change [7],log2 fold change [8],log2 fold change [9],log2 fold change [10],log2 fold change [11],log2 fold change [12],log2 fold change [13],log2 fold change [14],log2 fold change [15],log2 fold change [16],log2 fold change [17],log2 fold change [18],log2 fold change [19],log2 fold change [20]
SUOX (UniProt P51687),0.044,0.047,0.046,-0.01,0.027,0.036,-0.112,-0.004,0.013,0.087,0.123,-0.007,0.003,0.012,-0.022,0.042,0.013,0.016,0.039,0.02
SLC25A39 (UniProt Q9BZJ4),-0.072,-0.217,0.038,0.062,0.193,0.118,-0.042,-0.046,-0.186,0.112,0.037,0.032,0.068,-0.035,-0.112,-0.673 (active),0.035,0.294,-0.129,-0.11
SUMO1 (UniProt P63165),-0.126,0.167,0.006,-0.06,0.182,0.043,0.045,-0.06,0.211,0.033,-0.079,-0.007,-0.077,0.053,0.139,-0.065,0.01,0.022,0.042,-0.125
STARD9 (UniProt Q9P2P6),0.026,0.117,-0.089,0.119,0.06,0,-0.131,0.005,-0.003,-0.099,-0.121,0.161,0.091,0.068,-0.156,-0.066,0.085,0.083,-0.053,-0.07
SPART (UniProt Q8N0X7),0.024,0.008,0.057,0.008,0.07,0.002,-0.008,-0.014,-0.033,-0.055,0.008,-0.033,-0.084,0.02,-0.058,-0.056,-0.011,0.034,-0.04,0.128
TGFBRAP1 (UniProt Q8WUH2),0.064,0.217,-0.046,-0.119,0.084,0.062,0.194,0.121,-0.06,-0.053,-0.088,-0.067,-0.119,0.33,-0.108,-0.424,-0.037,0.046,0.052,-0.017
SRI (UniProt P30626),-0.042,0.113,0.322,0.025,0.09,0.121,0.185,0.016,-0.037,-0.041,-0.017,-0.032,-0.014,-0.039,-0.108,0.026,-0.048,-0.036,0.069,0.201
TIMM10B (UniProt Q9Y5J6),0.299,0.135,0.191,-0.189,0.216,0.048,0.042,0.543,-0.143,-0.051,,-0.008,-0.231,0,-0.07,-0.197,-0.126,,0.017,0.089
SURF2 (UniProt Q15527),0.021,-0.067,0.039,-0.03,-0.068,0.113,-0.057,0.027,-0.043,0.009,0.071,0.004,-0.043,-0.117,-0.014,0.131,0.022,0.01,-0.036,-0.238 (active)
SLC27A2 (UniProt O14975),0,0.057,0.054,0.032,0.101,0.005,0.108,0.018,-0.001,0.035,-0.039,0.144,-0.125,0.013,0.366 (active),0.015,0.055,0.01,-0.045,0.03
STAT5B (UniProt P51692),0.027,-0.148,0.035,0.071,0.028,-0.013,-0.007,-0.061,-0.077,-0.013,-0.153,-0.146,0.018,0.121,-0.401,-0.119,0.044,-0.095,-0.109,-0.022
ST6GAL1 (UniProt P15907),0.053,0.006,0.017,0.022,-0.033,-0.009,0.064,0.048,-0.064,0.041,-0.01,0.002,0.021,0.041,0.058,-0.051,-0.009,0.024,0.02,0.011
SMC5 (UniProt Q8IY18),-0.041,0.091,-0.091,0.04,0.014,0.005,-0.017,-0.141,0.042,0.116,0.041,0.062,-0.045,0.046,0.029,0.161,0.036,0.008,-0.031,-0.332 (active)
SRSF6 (UniProt Q13247),0.084,0.096,-0.072,0.062,-0.325,0.079,,-0.251,0.09,-0.154,-0.082,-0.072,-0.167,,0.234,-0.086,,0.116,0.003,-0.744
SLC27A4 (UniProt Q6P1M0),0.039,0.013,-0.023,0.032,0.082,-0.02,0.002,0.061,-0.017,0.062,-0.042,0.022,-0.034,0.003,0.072,-0.11,-0.044,0.039,0.047,0.104
STK26 (UniProt Q9P289),0.058,-0.014,0.195,-0.014,-0.008,0.124,-0.015,-0.08,0.023,0.02,0.03,-0.272 (active),-0.344 (active),-0.022,-0.081,-0.071,0.03,-0.019,0.022,-0.07
